This is an account of results in PubChem BioAssay (NCI).

What all share (assay): NCI-60 one-dose screen, 48 h (100 = growth as untreated, 0 = no growth, -100 = all killed)
Common to all, as to conditions: 10 µM

Test [1] concerns NCI-H23 lung.
Test [2] has as its system NCI-H226 lung.
For test [3], the system named is NCI-H322M lung.
The subject of test [4] is HOP-62 NSCLC.
In test [5] the test system is NCI-H460 lung.
The test system of test [6] is HOP-92 NSCLC.
The subject of test [7] is NCI-H522 lung.
In test [8] the test system is A549/ATCC NSCLC.
The subject of test [9] is 786-0 renal.
The subject of test [10] is COLO 205 colon.

SMILES strings stand for the structures. Compounds without any hit were thinned out: in the full panel of roughly 83,000, 20% have a hit.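 Step 1: grow cells in 96-well plates. Step 2: add test compound at a single concentration. Step 3: incubate 48 h. Step 4: record percent growth.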 Values without a mark were called inactive. Active and inactive are the calls of the source. How the source made its calls: active means growth percent below 10; inactive means the rest.

For the compound `CCCn1c(=O)c2c(nc(-c3cccc(OCCCCl)c3)n2C)n(CCC)c1=O`, the growth in test [1] was 59.1%; in test [2], 16.5%; in [3] it was 41%; in test [4] it was -18.3% (active); in test [5], 24.4%; in [6], -1.14% (active). Also, the growth in test [7] is 83.2%; in test [8] it was 28.3%; in test [9] it was 23.9%; in [10], 65.8%.

As to `CCOc1nc(-c2ccccc2)cc2c(O)c(C(=O)NC(C)C)[nH]c(=O)c12`, the growth in test [1] is 97%; in test [2] it was 105%; in test [3], 120%; in test [4] it was 99.7%; in test [5], 105%; in test [6], 58.2%. Further, the growth is 88.3% in test [7], 104% in [8], 112% in test [9] and 118% in [10].

Regarding `CN1/C(=C\C(I)C(I)C2=[N+](C)c3ccccc3C2(C)C)C(C)(C)c2ccccc21` (stereo not given), the growth in [1] is 3.16% (active); in test [2], 16.5%; in [3] it was 20.9%; in test [4], 5.15% (active); in [5], 4.27% (active); in [6], -25.7% (active). In addition, the growth in [7] is -14.1% (active); in [8] it was 11.3%; in [9] it was 23.2%; in test [10], -20.6% (active).

Turning to `Cc1ccc(C(=O)O)c(N)c1C`, the growth in test [1] was 94.4%; in [2] it was 98.6%; in [3], 96.1%; in test [4] it was 90.2%; in test [5], 108%; in test [6], 98.8%. Moreover, the growth in test [7] was 87.3%; in [8] it was 111%; in test [9] it was 103%; in test [10], 117%.

As to `COc1ccc(C2=Cc3ccc(OC(C)=O)cc3OC2)cc1`, the growth in test [1] was 95.9%; in [2], 91.1%; in test [3], 92.3%; in test [4], 109%; in [5] it was 103%; in test [6], 91.8%. Also, the growth was 75.4% in test [7], 88.3% in test [8], 100% in [9] and 110% in test [10].

For `CCOC(=O)c1cc2c(n1Cc1cc(OC)cc(OC)c1)-c1oncc1CC2`, the growth in [1] is 38.4%; in [2] it was 30.5%; in test [3], -1.31% (active); in test [4] it was 58%; in [5] it was 9.46% (active); in [6], 80%. Moreover, the growth in test [7] is 4.32% (active); in test [8] it was 29%; in test [9], 33.7%; in test [10], 1.38% (active).

On to `CCOC(=O)c1c(Cl)c2c(n1Cc1cccc(OC)c1)-c1oncc1CC2`, for which the growth in [1] is 50.5%; in test [2], 56.9%; in test [3] it was -7.41% (active); in test [4], 37.5%; in [5] it was 9.8% (active); in test [6], 31%. Also, the growth in test [7] was 5.7% (active); in test [8], 45%; in test [9] it was 33.7%; in test [10], 19.9%.

As to `Cc1cccc2c1O/C(=C\c1ncc([N+](=O)[O-])n1C)C2=O`, the growth was -13.7% (active) in test [1]; -25% (active) in test [2]; -17.9% (active) in test [3]; -33.5% (active) in test [4]; -29.1% (active) in [5]; -32.6% (active) in test [6]. The growth in [7] was -55.8% (active); in [8], -25.7% (active); in test [9], -28.5% (active); in test [10], -52.3% (active).

Take `CCCCCCCCCCN=C(c1ccc(N(C)C)cc1)c1ccc(N(C)C)cc1`: the growth in test [1] is 27.8%; in test [2], 57.6%; in test [3] it was 44.6%; in test [4], 29.4%; in test [5], 12.1%; in test [6] it was 47.9%. For the same compound, the growth is 2.43% (active) in [7], 30.5% in test [8], 48.8% in test [9] and 6.54% (active) in [10].

As to `COc1cccc(C(=O)NNc2nc(N3CCN(C4CCCCC4)CC3)nc(N3CCN(C(c4ccccc4)c4ccccc4)CC3)n2)c1`, the growth is 41.5% in test [1]; 73.7% in test [2]; 74.5% in test [3]; 45.2% in [4]; 46.1% in test [5]; 45.5% in test [6]. Further, the growth in [7] is 60.5%; in test [8], 35.8%; in test [9], 53%; in [10] it was 14.2%.

As for `O=C1/C(=C/c2ccc([N+](=O)[O-])s2)Oc2ccc(Cl)cc21`, the growth in test [1] was -35.5% (active); in test [2] it was -56.8% (active); in test [3] it was -43% (active); in [4], -6.59% (active); in test [5] it was -48.8% (active); in test [6], -71% (active). Besides, the growth is -70.3% (active) in [7], -26.5% (active) in test [8], -17.3% (active) in test [9] and -69.6% (active) in test [10].

Take `CCN1CCN(c2ccc(Nc3ncnc4c3nnn4CCc3cc(OC)cc(OC)c3)cc2)CC1`: the growth in test [1] was 88.8%; in test [2], 85.8%; in [3], 95.6%; in test [4], 99.4%; in [5], 106%; in [6], 89.6%. Also, the growth in test [7] is 96.1%; in [8] it was 95.5%; in test [9], 99.6%; in test [10] it was 89.3%.

As for `O=C1NN(c2ccccc2)C(c2cccnc2)=N/C1=C\c1cccnc1`, the growth was 89.4% in [1]; 80.8% in test [2]; 84.9% in [3]; 92% in test [4]; 95.2% in test [5]; 99% in test [6]. Besides, the growth in [7] is 105%; in [8] it was 112%; in test [9], 98.8%; in test [10] it was 105%.

Take `O=C(c1ccccc1)C(Nc1ccccc1)c1ccccc1` (stereo not given): the growth in test [1] was 84.5%; in test [2], 82.7%; in test [3] it was 85.4%; in [4] it was 83.5%; in test [5] it was 98.1%; in [6], 78.6%. Also, the growth in [7] was 67.7%; in test [8], 87.4%; in [9] it was 97.3%; in test [10], 98.7%.
